In experiment [1] the target is 6-phosphogluconate dehydrogenase, decarboxylating (Homo sapiens) (UniProt P52209). The experiment is described as follows: inhibition of human phosphogluconate dehydrogenase – biochemical, recombinant enzyme, NADPH absorbance, primary screen (AID 1159550). The note with it: recombinant 6PGD, NADPH absorbance 341 nm; at 10 µM; stronger effect = higher value.
For experiment [2], the system named is Aerobactin synthetase IucA (Klebsiella pneumoniae hvKP1). The experiment is described as follows: IucA enzyme inhibition, primary screen, biochemical, Spectrum library (AID 1346200; call rule not given here;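 further: 100% = wells without compound and 0% = wells lacking enzyme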). The note with it: malachite green pyrophosphate, A620, at 8 µM, stronger effect = lower value.
The target in experiment [3] is Mitogen-activated protein kinase 7 (Homo sapiens) (UniProt Q13164). The experiment can be described thus: Gal4-ERK5 driven luciferase induction – cell-based, HTS, primary screen (AID 1508626;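 active means luciferase signal above three times the same-plate solvent-only control wells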;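 further: luciferase driven by Gal4-ERK5 fusion binding five Gal4 sites before minimal TATA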). The note with it: HeLa Gal4-ERK5 transactivation, 18 h, at 5 µM, stronger effect = higher value.
Mitogen-activated protein kinase 7 (Homo sapiens), sequence (Q13164 whole entry, looked up, the tested form may be a part): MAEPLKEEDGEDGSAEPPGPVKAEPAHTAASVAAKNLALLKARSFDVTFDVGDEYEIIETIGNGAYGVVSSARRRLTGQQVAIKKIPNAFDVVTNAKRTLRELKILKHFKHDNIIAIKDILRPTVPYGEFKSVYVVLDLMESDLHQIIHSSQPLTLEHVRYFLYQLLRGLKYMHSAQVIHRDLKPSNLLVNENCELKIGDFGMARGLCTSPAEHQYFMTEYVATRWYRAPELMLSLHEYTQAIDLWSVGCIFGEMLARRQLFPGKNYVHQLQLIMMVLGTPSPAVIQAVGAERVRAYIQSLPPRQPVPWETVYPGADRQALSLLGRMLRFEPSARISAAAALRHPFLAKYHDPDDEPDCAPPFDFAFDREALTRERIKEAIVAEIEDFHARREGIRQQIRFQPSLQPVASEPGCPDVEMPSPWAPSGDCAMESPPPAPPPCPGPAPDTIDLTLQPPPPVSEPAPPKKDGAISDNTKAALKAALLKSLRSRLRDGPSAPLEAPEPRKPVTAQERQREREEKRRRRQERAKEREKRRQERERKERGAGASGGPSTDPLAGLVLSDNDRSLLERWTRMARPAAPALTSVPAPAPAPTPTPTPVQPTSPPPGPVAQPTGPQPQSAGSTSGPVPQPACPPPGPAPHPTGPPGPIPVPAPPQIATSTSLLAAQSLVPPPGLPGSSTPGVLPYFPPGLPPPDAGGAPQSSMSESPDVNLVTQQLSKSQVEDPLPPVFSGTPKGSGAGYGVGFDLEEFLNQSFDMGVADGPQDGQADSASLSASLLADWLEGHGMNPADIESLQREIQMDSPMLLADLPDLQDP
The nature of experiment [4]: P. berghei load reduction in hepatocytes – cell-based, HepG2, luciferase luminescence, HepG2 viability, primary screen (AID 624349; in the data active means parasite load remaining mostly below about 12%, no sharp cut-off; inactive means mostly above about 10%;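 further: 100% = mean of DMSO negative control wells on the same plate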). The note with it: P. berghei liver stage in HepG2, luciferase luminescence, concentration not given here; parasite load remaining: stronger effect = lower value; viability: measured here: HepG2 viability without parasites.
Experiment [5] is described as follows: viability loss with induced miR-34 in A549 – imaging, A549 dox-inducible miR-34, nuclei and caspase counts, primary screen (AID 1347080;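 active means compounds whose cell count with miR-34 switched on is under 0.7 times the count with it off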). The note with it: A549 miR-34 inducible, Hoechst nuclei count, 48 h.
Experiment [6] concerns the target NAD(+) hydrolase SARM1 (Homo sapiens) (UniProt Q6SZW1). The experiment can be described thus: blocking NAD cleavage by SARM1 SAM-TIR – cell lysate, NAD-Glo luminescence (AID 1508614;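 active means compound whose remaining NAD level is above about 45 nM, limit read from the data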). The following applies: SAM-TIR HEK293T lysate NADase, at 1 µM, stronger effect = higher value.
The nature of experiment [7]: MELAS cybrid and Rieske KO viability enhancers – cell-based, MELAS cybrids, Rieske KO mouse fibroblasts, CellTiter-Glo, primary screen (AID 1508586;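 active means mean z-score across replicates of 1.96 or higher in either the MELAS or the Rieske mutant cell line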;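 further: z relative to plate mean and SD of compound and empty wells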). The note with it: low glucose. Background: ATP-based viability assays read luminescence as a measure of living cells.
A short description of experiment [8]: galactose survival enhancers in mitochondrial complex I cybrids – cell-based, galactose medium, ATP luminescence, primary screen (AID 1645843;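 active means z-score of at least 1.8 in each of two replicates, scored against plate mean and spread of sample wells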;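 further: positive z means more ATP and so rescue of galactose-driven cybrid death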). The note with it: complex I mutant cybrid cells, 72 h, stronger effect = higher value.
For experiment [9], the target named is ATP-dependent translocase ABCB1 (Homo sapiens) (UniProt P08183). The experiment can be described thus: P-glycoprotein substrate transport blockade – cell-based (AID 377; in the data active means fluorescence slope change above about 50%). The note with it: MDR1-expressing cells, fluorescent substrate accumulation slope; stronger effect = higher value; concentration not given here.
ATP-dependent translocase ABCB1 (Homo sapiens), sequence (P08183 whole entry, looked up): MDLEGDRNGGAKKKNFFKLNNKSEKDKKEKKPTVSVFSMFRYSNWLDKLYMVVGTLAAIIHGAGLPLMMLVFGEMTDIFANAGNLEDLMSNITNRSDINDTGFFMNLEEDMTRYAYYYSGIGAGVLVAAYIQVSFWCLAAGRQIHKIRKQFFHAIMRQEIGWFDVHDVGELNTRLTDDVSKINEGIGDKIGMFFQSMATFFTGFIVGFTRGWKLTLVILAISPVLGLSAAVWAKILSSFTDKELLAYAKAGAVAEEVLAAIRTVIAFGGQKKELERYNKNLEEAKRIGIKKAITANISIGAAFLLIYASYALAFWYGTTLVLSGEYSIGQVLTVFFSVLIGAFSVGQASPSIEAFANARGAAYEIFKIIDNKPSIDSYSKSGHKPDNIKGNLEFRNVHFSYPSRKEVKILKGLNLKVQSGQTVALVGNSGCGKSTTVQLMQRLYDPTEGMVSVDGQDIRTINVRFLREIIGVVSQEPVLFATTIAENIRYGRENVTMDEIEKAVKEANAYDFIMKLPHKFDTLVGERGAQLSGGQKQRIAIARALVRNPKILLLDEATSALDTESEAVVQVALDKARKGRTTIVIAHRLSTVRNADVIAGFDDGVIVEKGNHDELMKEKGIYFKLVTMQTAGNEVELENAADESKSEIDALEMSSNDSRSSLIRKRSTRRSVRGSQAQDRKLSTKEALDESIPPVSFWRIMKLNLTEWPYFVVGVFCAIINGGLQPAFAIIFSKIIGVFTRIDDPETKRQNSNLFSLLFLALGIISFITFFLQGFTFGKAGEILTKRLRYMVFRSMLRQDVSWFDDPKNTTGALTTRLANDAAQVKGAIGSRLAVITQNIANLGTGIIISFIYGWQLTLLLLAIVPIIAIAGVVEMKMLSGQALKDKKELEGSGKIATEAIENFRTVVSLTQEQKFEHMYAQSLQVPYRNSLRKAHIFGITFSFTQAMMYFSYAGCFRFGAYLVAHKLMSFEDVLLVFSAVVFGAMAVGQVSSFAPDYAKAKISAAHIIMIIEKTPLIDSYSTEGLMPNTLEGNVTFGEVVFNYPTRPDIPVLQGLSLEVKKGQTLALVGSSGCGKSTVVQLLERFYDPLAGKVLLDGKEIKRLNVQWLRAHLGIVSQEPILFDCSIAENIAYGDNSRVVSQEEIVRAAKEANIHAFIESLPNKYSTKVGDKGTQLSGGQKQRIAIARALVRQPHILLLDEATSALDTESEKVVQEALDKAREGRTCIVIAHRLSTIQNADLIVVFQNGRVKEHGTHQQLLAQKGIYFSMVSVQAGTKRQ
A short description of experiment [10]: compounds altering viability of human ES cells (AID 493140; call rule not given here;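 further: cells exposed to compounds for four days before counting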). The following applies: human embryonic stem cell survival screen; stronger effect = higher value.
A short description of experiment [11]: blockers of polyQ-driven CASP3 activation – cell-based (AID 1583). The following applies: polyglutamine-induced caspase-3 activation, cell assay; stronger effect = higher value;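 tested at 10 µM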.
A short description of experiment [12]: yeast 75Q aggregation reduction – 75Q-TubU reporter (AID 1593). The note with it: Yeast 75Q polyglutamine aggregation reporter.
Experiment [13] is described as follows: restoration of touch response, mutant HTT neurons – whole organism, C. elegans mechanosensory neurons, N-terminal huntingtin (AID 1599). The note with it: C. elegans polyQ-huntingtin mechanosensory neurons, stronger effect = higher value.
A short description of experiment [14]: blockers of cytochrome c efflux from mitochondria – biochemical, purified mitochondria (AID 1603).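 Further: mouse liver mitochondria challenged with calcium chloride; signal normalized to the plate average as 100%.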 The following applies: stronger effect = lower value.
A short description of experiment [15]: polyglutamine aggregate formation blockers (AID 1604). The note with it: polyglutamine-induced protein aggregation inhibition assay; stronger effect = higher value; tested at 2.5 µM.
A short description of experiment [16]: glutamate transport activators, MN-1 cells, MN-1 cell line (AID 1612).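 Further: tested at 1 µM final; 0% = mean of DMSO vehicle wells on each plate; positive means more glutamate uptake than control and negative means less.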 The note with it: MN-1 motor neuron cells, stronger effect = higher value.
Experiment [17] is described as follows: GFP-Q80 aggregate reduction, neuronal-like cells, cell-based, NGF-treated PC12, GFPQ80 (AID 1614).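 Further: lower means fewer inclusions and 0 means no inclusions at all.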 The following applies: PC12 NGF-treated GFP-polyQ80 inclusion reduction.
Experiment [18] is described as follows: 75Q-TubH aggregate inhibition, S. cerevisiae, yeast (AID 1616). The following applies: S. cerevisiae 75Q-TubH polyglutamine aggregation suppression; stronger effect = higher value.
Setting [19] is: measured here: relative caspase fold change +Dox/-Dox.
Where [20] appears, read: measured here: total cells with miR-34 induction, stronger effect = lower value.
Where [21] appears, read: measured here: total cells without miR-34 induction.
Where [22] appears, read: MELAS cybrid survival, CellTiter-Glo 48 h, stronger effect = higher value.
Where [23] appears, read: Rieske KO mouse fibroblast survival, CellTiter-Glo 72 h.

“And” between values parts separate entries of the source, which are not always exact repeats. Equal values may be shown once. Inconclusive results are not listed. For part of these data: Measured potencies and affinities stand elsewhere. The source made the active and inactive calls.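 How the source made its calls, unless noted: active means at least 20% inhibition of 6-phosphogluconate dehydrogenase activity; inactive means the rest.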

By inhibition is commonly meant the relative decrease from the control value, in per cent. By viability is commonly meant a read-out of living cells in per cent, often relative to untreated cells.

6-phosphogluconate dehydrogenase, decarboxylating (Homo sapiens), sequence (P52209 whole entry, looked up): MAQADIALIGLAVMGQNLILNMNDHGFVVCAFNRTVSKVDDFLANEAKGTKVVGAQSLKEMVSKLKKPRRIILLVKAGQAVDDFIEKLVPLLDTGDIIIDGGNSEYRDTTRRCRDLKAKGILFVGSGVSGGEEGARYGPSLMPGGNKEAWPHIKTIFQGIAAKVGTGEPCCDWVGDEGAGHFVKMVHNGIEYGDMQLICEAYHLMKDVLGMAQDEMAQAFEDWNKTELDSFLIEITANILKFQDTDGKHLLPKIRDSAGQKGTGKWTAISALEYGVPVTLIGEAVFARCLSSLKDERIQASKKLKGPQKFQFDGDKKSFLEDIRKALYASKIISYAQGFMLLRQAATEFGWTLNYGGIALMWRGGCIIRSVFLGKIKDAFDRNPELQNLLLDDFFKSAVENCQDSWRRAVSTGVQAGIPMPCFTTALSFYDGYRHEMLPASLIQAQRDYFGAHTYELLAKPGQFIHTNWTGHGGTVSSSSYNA
NAD(+) hydrolase SARM1 (Homo sapiens), sequence (Q6SZW1 whole entry, looked up): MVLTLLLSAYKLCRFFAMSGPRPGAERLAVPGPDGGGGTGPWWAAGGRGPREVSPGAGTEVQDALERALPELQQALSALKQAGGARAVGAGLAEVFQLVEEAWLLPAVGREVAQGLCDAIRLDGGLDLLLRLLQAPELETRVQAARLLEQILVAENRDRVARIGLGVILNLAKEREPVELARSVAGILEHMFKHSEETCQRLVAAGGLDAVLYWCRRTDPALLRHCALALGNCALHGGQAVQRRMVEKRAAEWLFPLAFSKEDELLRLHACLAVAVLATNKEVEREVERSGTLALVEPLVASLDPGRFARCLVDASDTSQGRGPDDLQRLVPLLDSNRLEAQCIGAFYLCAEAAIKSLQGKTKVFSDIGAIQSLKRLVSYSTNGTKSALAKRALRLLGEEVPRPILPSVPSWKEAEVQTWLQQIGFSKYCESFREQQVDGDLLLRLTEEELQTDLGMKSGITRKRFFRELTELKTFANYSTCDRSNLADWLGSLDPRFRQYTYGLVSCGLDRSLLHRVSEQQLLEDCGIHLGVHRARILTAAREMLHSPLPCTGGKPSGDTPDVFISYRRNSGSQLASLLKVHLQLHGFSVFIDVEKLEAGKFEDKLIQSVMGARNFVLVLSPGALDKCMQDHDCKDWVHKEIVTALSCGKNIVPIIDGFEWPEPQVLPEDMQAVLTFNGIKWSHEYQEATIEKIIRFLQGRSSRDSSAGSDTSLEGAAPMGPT

On to `CC(C)Nc1nc(Cl)nc(NC(C)C)n1`, for which, in [1], the inhibition is -12% (inactive). The activity remaining in [2] is 111% (inactive). Also, the luciferase signal in [3] was 52 AU (inactive).

`CCC(N)C(O)c1ccc(O)c(O)c1` (configuration not stated): the parasite load remaining in experiment [4] was 130% (inactive) and 71.4% (inactive). The viability in [4] was 87.2% and 104%. Besides, the inhibition in experiment [1] was -10.4% (inactive). The activity remaining in experiment [2] was 121% (inactive). The fold change in experiment [5] (stronger effect = lower value, cell number ratio, induced over uninduced) is 0.787 (inactive); in experiment [5] (setting [19]), 5.47. For the same compound, the cell count in experiment [5] (setting [20]) was determined as 7560; in experiment [5] (setting [21]), 9610. Further, the remaining NAD in [6] was 10 nM (inactive). In addition, the luciferase signal in experiment [3] was 76 AU (inactive).

On to `COc1c2c(c(CC=C(C)C)c3oc(=O)c(-c4ccc(O)cc4)c(O)c13)OC(C)(C)C=C2`, for which, in experiment [1], the inhibition is -5.17% (inactive). The activity remaining in [2] is 104% (inactive). For the same compound, the luciferase signal in experiment [3] is 60 AU (inactive).

As for `COc1ccc2c(c1)[C@]13CCCC[C@@H]1[C@H](C2)N(C)CC3`, in experiment [1], the inhibition was 2.05% (inactive). Also, the fold change in experiment [5] (stronger effect = lower value) is 0.873 (inactive) and 0.843 (inactive) and 0.893 (inactive); in experiment [5] (setting [19]), 2.02 and 0.727 and 1.27. The cell count in experiment [5] (setting [20]) is 9020 and 10500 and 9760; in [5] (setting [21]) it was 10300 and 12400 and 10900. The z-score was 0.326 (inactive) and 0.234 (inactive) in [7] (setting [22]); 0.302 and -0.256 in experiment [7] (setting [23]); -0.13 (inactive) in experiment [8]. In addition, in experiment [6], the remaining NAD is 10 nM (inactive). Besides, the luciferase signal in experiment [3] is 28 AU (inactive).

Take `C[C@]12CC[C@H](O)C[C@@H]1CC[C@@H]1[C@@H]2CC[C@]2(C)C(=O)CC[C@@H]12`: the fluorescence slope change in experiment [9] is 99.1% (active). Besides, the survival in experiment [10] is 10.7 (inactive). Moreover, the parasite load remaining in experiment [4] was 91.7% (inactive) and 87.8% (inactive). Moreover, the viability in [4] is 100% and 84.1%. Moreover, the inhibition in experiment [1] was 18.5% (inactive). In addition, the fold change in experiment [5] (stronger effect = lower value) is 0.944 (inactive); in experiment [5] (setting [19]) it was 1.47. Further, the cell count was 7960 in [5] (setting [20]) and 8440 in experiment [5] (setting [21]). Further, the z-score in experiment [7] (setting [22]) was 0.265 (inactive); in [7] (setting [23]), 0.304. Moreover, the luciferase signal in experiment [3] was 20 AU (inactive).

In the case of `CCCC(C)C1(CC)C(=O)NC(=O)NC1=O` (configuration not stated), the inhibition is 8.8% in [11] and -1.31% (inactive) in [1]. Besides, in experiment [12], the score was found to be 1.08. Further, the rescue above control in experiment [13] is -0.14. In addition, the cytochrome c release ratio in experiment [14] amounted to 0.79. Also, in experiment [15], the inhibition of aggregation was -14.3%. In addition, the glutamate uptake change in experiment [16] was 8.51%. Moreover, in [17], the inclusion score came to 2. For the same compound, the aggregation suppression score in [18] stood at 0.96. Moreover, the parasite load remaining in [4] is 22.1% (inactive). Moreover, in experiment [4], the viability stood at 103%. The activity remaining in [2] was 95.4% (inactive). Further, the figures for the fold change in [5] (stronger effect = lower value) and in experiment [5] (setting [19]) were 0.918 (inactive) and 2.52, respectively. In addition, the results for the cell count in [5] (setting [20]) and in [5] (setting [21]) were 11200 and 12200, respectively. The z-score in [7] (setting [22]) is 0.13 (inactive); in [7] (setting [23]) it was -0.121. For the same compound, in [3], the luciferase signal was 60 AU (inactive).
